HTT ATP protect: cytoprotection in Huntington HTT-Q103 PC12 cell model. Potency, µM (top dose mostly 56.4 µM), without a hit: cytoprotection (ATP increase), usual class: activators. 230,000 tested, 0.14% active. PC12 HTT-Q103 induced, cytoprotection, ATP luminescence, 40 h; also: potency is read from the fitted curve at half-maximal effect; % of control where 0% means no effect; nearly all actives have a fitted effect of over 45% in size
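ATP quantification (ATPlite) reports survival of PC12 cells in which tebufenozide, 100 nM final, switches on Htt exon 1 with 103 glutamines linked to GFP; compounds are titrated.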
CBFb-RUNX1 inh: CBF-beta/RUNX1 interaction disruption; Potency, µM (series often up to 59.8 µM), without a hit: at the top dose activity, negative = inhibition, usual class: inhibitors; AlphaScreen CBFb-His/RUNX1-biotin binding, biochemical; 230,000 tested, under 10 active; Q01196+Q13951; AID 1477; also: % of control where 0% means no effect
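His-tagged CBF-beta and biotinylated RUNX1 (30 nM each) were premixed 20 min at room temperature, exposed to compound for 15 min, then given nickel-chelate and streptavidin AlphaScreen beads (50 ng each). After 90 min, AlphaScreen signal was read.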
ALDH1A1 block: inhibitors of human aldehyde dehydrogenase 1A1; Purified ALDH1A1, NADH fluorescence, propionaldehyde substrate; Potency, µM (doses to about 75.3 µM), without a hit: top-dose activity, negative = inhibition, most hits filed as inhibitors; P00352; 220,000 tested, 7.3% active; active = well fitted inhibition curve with a large enough effect, not every such curve was filed as active; inconclusive = small, poorly fitted or top-dose-only effect, or another doubt; inactive = no such curve, though single readings can be large or run the other way;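 also: potency is read from the fitted curve at half-maximal effect; plate controls were no enzyme wells and a reference inhibitor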
JMJD2E inh: inhibitors of human JMJD2E histone demethylase; B2RXH2; JMJD2E catalytic domain, FDH-coupled NADH fluorescence (FDH is formaldehyde dehydrogenase); Potency, µM (top dose mostly 57.1 µM), for the others: at the top dose activity change, negative = inhibition, most hits filed as inhibitors; 230,000 tested, 1.6% active; AID 2147; active = well fitted inhibition curve with a large enough effect, not every such curve was filed as active; inconclusive = small, poorly fitted or top-dose-only effect, or another doubt; inactive = no such curve, though single readings can be large or run the other way;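 also: potency is read from the fitted curve at half-maximal effect; 0% = wells with enzyme and -100% = buffer wells without enzyme; nearly all actives have a fitted effect of over 50% in size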
Target sequence (B2RXH2 1-337 limits assumed): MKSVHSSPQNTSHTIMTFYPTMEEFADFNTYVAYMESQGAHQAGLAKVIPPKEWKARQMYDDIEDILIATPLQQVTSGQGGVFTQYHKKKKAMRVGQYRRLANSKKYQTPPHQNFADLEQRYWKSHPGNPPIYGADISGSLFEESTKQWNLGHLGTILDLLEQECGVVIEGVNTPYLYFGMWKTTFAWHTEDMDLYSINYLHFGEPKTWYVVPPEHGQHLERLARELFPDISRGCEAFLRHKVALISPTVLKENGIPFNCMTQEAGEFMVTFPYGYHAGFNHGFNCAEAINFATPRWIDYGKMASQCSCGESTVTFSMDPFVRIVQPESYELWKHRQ
HTT aggregate: inhibitors of mutant huntingtin aggregate formation in PC12 cells. 220,000 tested, 1.1% active. Potency, µM (top dose mostly 46.1 µM), for the others: at the top dose activity change, negative = inhibition, most hits filed as inhibitors. PC12 HttQ103-GFP aggregates, Acumen cytometry, 40 h. AID 1688; also: potency is read from the fitted curve at half-maximal effect; % is scaled to controls: 0 for no effect and ±100 for the full control effect; nearly all actives have a fitted effect of over 60% in size
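PC12/HTTQ103-GFP, ecdysone-inducible; teb 100 nM; cpd qHTS titration; GFP aggregates read on laser cytometer, Ex 488/Em 500-530 nm.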
HPGD inh: HPGD (human) dehydrogenase inhibition; 150,000 tested, 4.3% active; purified HPGD, NADH fluorescence kinetic, PGE2 substrate; Potency, µM, inactives show at the top dose activity change, negative = inhibition, actives largely listed as inhibitors; AID 894; P15428; active = well fitted inhibition curve with a large enough effect, not every such curve was filed as active; inconclusive = small, poorly fitted or top-dose-only effect, or another doubt; inactive = no such curve, though single readings can be large or run the other way; also: potency is read from the fitted curve at half-maximal effect; % is scaled to controls: 0 for no effect and ±100 for the full control effect
Target sequence (P15428 whole entry, looked up): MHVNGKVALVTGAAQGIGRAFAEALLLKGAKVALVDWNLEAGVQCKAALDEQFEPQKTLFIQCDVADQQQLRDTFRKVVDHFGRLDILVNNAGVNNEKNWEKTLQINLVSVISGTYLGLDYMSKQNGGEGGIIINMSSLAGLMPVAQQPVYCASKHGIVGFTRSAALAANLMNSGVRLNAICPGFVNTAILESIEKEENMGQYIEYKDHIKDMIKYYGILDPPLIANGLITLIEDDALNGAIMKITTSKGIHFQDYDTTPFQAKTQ
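NADH formation kinetics: reaction with 30 uM PGE2 and 1 mM NAD+ (final), 20 nM enzyme, Tris-HCl pH 8 with Tween 20, after 15 min compound preincubation at room temperature. Fluorescence change, last versus first of five reads.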
Numbers without * were called inactive; ? = inconclusive; . = not tested or not shown; [ ] = another dose, or the depositor's remark. Hits are enriched below; roughly 9.8% of the tested compounds scored in any of these assays. Unless noted, calls follow the shape of the dose curve; as a rule, active = well fitted curve in the direction sought with a large enough effect; inconclusive = small, poorly fitted or top-dose-only effect, or another doubt; inactive = no such curve, though single readings can be large; an effect the other way counts as inactive or inconclusive.

SMILES	HTT ATP protect	CBFb-RUNX1 inh	ALDH1A1 block	JMJD2E inh	HTT aggregate	HPGD inh
O=C(CNC(=O)c1ccco1)OCC(=O)c1ccc(Cl)cc1Cl	?	-1%	-15%	-5%	3%[9.22 µM]	.
N/C(=N\NC(=O)c1sccc1OCc1ccc(Cl)cc1Cl)c1ccccn1	-11%	1%	-1%	-5%	1.8µM*	.
C[C@H](NS(=O)(=O)c1ccccc1)C(=O)OCC(=O)NC(=O)Nc1ccc2c(c1)OCCO2	36%[0.074 µM]	6%	14µM*	11%	-1%	-13%
Cc1cccc(-n2nnnc2SCC(=O)c2cc(C)n(Cc3ccco3)c2C)c1	-28%	-15%	18µM*	-5%	-24%	-8%
CC1CCCN(c2ccc(C(=O)NCc3ccc4c(c3)OCO4)cc2[N+](=O)[O-])C1 (centres undefined)	-6%[10 µM]	0%	?	-8%	-12%	?
O=C(NC1(O)C(=O)c2ccccc2C1=O)c1c(Cl)cccc1Cl	-3%[10 µM]	1%	.	?	-8%[9.22 µM]	.
COc1ccc(C2CC(c3ccc4ccccc4c3)=NN2C(=O)CN2CCC(C(N)=O)CC2)cc1 (centres undefined)	-18%[10 µM]	-26%	?	?	-14%	.
CC1=CC(C)(C)Nc2ccc(CSc3ccccc3)cc21	6%[10 µM]	.	?	.	.	?
CN1/C(=C/c2cc[n+](C)c3ccccc23)C=Cc2ccccc21	-130%	-26%	-7%	11µM*	2.5µM*	.
CC(C)Cn1c(=O)n(C)c(=O)c2[nH]cnc21	-20%	6%	1%	4%	-2%[9.22 µM]	-5%
CCn1c(SCC(=O)Nc2ccc(OC)cc2)nc2nc3c(cc2c1=O)COC(C)(C)C3	-11%[10 µM]	8%	2µM*	-1%	4%[9.22 µM]	.
COc1ccc(NS(=O)(=O)c2cc(Cl)ccc2Cl)cc1S(=O)(=O)N1CCCCC1	-20%	-1%	-6%	13%	15%[9.22 µM]	.
O=C(CSCc1c(F)cccc1Cl)NCc1ccco1	4%[10 µM]	3%	?	-3%	-2%	14µM*
CC(C)(C)NC[C@@H](O)COc1ccccc1C1CCCC1	?	0%[21.7 µM]	-5%[20.9 µM]	5%[25.5 µM]	10%[20.6 µM]	-1%
COc1cc(-c2cc(=O)c3c(O)cc(O)cc3o2)ccc1O	12%[10 µM]	-1%	?	2%	22%[9.22 µM]	.
Nc1nnc(SCC(=O)c2ccc([N+](=O)[O-])cc2)s1	-30%	-2%	2.8µM*	-12%	16%	.
CCOC(=O)c1sc(NC(=O)C2CC=CCC2C(=O)O)nc1C (centres undefined)	22%	-16%	0.13µM*	3%	-2%	-15%
O=[N+]([O-])c1ccc(O)c(/C=N/n2c(CO)nc3ccccc32)c1	11%[10 µM]	0%	3.2µM*	3%	-13%[9.22 µM]	.
CC(C)Oc1ccc(C(=O)NC(=S)Nc2ccc(CN3CCOCC3)cc2)cc1	-8%[10 µM]	1%	7.1µM*	0%	13%	-11%
Cc1cccc(C)c1NC(=S)N/N=C1\CC2CC=CC12 (centres undefined)	12%	6%	11µM*	-5%	16%	.
Cc1cc([N+](=O)[O-])nn1CCC(=O)Nc1nccs1	13%[10 µM]	2%	9%	1%	4%[9.22 µM]	.
S=C(N/N=C/c1cccs1)NC1CC2CCC1C2 (centres undefined)	13%[10 µM]	-13%	18µM*	6%	0%[9.22 µM]	.
Cc1cc(C)cc(SCc2noc(C(=O)NCCCN3CCOCC3)c2C(=O)NCCCN2CCOCC2)c1	?	14%	.	-11%	-31%[9.22 µM]	.
C[N+](C)(C)CC[N+]1(C)Cc2c(Cl)c(Cl)c(Cl)c(Cl)c2C1	-15%	14%	-9%	-5%	17%	-3%
CCOC(=O)c1sc(NC(=O)C2CCCO2)c(C(=O)OC)c1C (centres undefined)	2%[0.074 µM]	.	.	.	.	.
SMILES	HTT ATP protect	CBFb-RUNX1 inh	ALDH1A1 block	JMJD2E inh	HTT aggregate	HPGD inh
COC(=O)c1ccc(-c2noc(CN(C)CCC3CCCCO3)n2)cc1 (centres undefined)	-33%[10 µM]	?	8.9µM*	-17%	-14%[9.22 µM]	.
Cn1nc(-c2ccc(N3CCCCC3)c(NC(=O)c3ccco3)c2)c2ccccc2c1=O	-4%[10 µM]	10%	32µM*	?	?	-29%
CCOc1ccc(/C=C2/SC(=O)NC2=S)cc1	-21%[10 µM]	-19%	?	-5%	-21%	13µM*
COC(=O)c1cccc(C23CC4(C2)[C@H](CN(Cc2cccnc2)[C@@H]4c2ccccc2)C3c2ccc(C(F)(F)F)cc2)c1 (some centres undefined)	-69%	-2%	-9%	-5%	-16%[9.22 µM]	-6%
c1ccc(CCc2nc(-c3ccccc3)no2)cc1	-6%	?	-1%	6%	14%	-24%
CCCCOc1ccc(CCC(=O)N/N=C/c2ccco2)cc1	1%[10 µM]	1%	-13%	-3%	-1%[9.22 µM]	.
O=c1cc(CO)oc(C(Nc2ccccn2)c2cccc(F)c2)c1O (centres undefined)	15%[10 µM]	5%	32µM*	?	17%	-14%
C=CCNC(=O)C1CCN(c2ccc(S(=O)(=O)N3CCOCC3)cc2[N+](=O)[O-])CC1	-37%	-4%	4%	-5%	?	.
COc1ccccc1-n1c(-c2ccccc2)c[nH]c1=S	8%[10 µM]	-14%	2.5µM*	-1%	-10%	.
COc1ccc(/C=N/NC(=O)c2ccccc2O)cc1Cn1nnc2ccccc21	9%[10 µM]	-3%	.	?	11%[9.22 µM]	.
Cc1cccc(-n2cc(CN3CCCN(C=O)CC3)c(-c3cccc(F)c3)n2)c1	-11%[10 µM]	2%	10µM*	-5%	10%[9.22 µM]	.
O=C(CSc1nc2c(sc3ccccc32)c(=O)n1Cc1ccccc1)NCC1CCCO1 (centres undefined)	8%	6%	0%	6%	8%[9.22 µM]	-20%
CC1CCc2c(sc(/N=C/N(C)C)c2C#N)C1 (centres undefined)	-56%	-13%	?	-5%	-1%	.
C=CCON1C(=O)C(=O)N(OCC=C)[C@H]2CCCC[C@H]21	-8%[10 µM]	6%	.	-2%	-25%[9.22 µM]	.
COc1ccc(S(=O)(=O)N(C(C)=O)c2ccc(OC(C)=O)c3ccccc23)cc1[N+](=O)[O-]	-4%[10 µM]	-10%	7.1µM*	4%	6.3µM*	.
CCOc1ccc(NC(=O)c2sccc2-n2cccc2)cc1	-18%	-6%	-9%	-1%	10%	.
COc1cccc(Nc2ccc(C(=O)O)cc2[N+](=O)[O-])c1	14%[10 µM]	-17%	-9%	-5%	1%	28µM*
COc1ccc(C2=NN(C(N)=S)C(c3ccccc3)C2)cc1 (centres undefined)	-2%	-18%	7.5µM*	-1%	15%	.
COc1ccc([N+](=O)[O-])cc1NC(=O)N(C)Cc1ccco1	-9%[10 µM]	-3%	.	2%	-13%[9.22 µM]	.

High-throughput results (PubChem)
